Most compounds without a hit are left out; they make up all but 11% or so of the library.
ALDH1A1 inh – qHTS Assay for Inhibitors of Aldehyde Dehydrogenase 1 (ALDH1A1); Potency, µM (series often up to 75.3 µM), inactives show top-dose activity, negative = inhibition, hits mostly inhibitors; hit rate 7.3% among 220,000; AID 1030, 2008; Aldehyde dehydrogenase 1A1 (Homo sapiens), P00352; Purified ALDH1A1, NADH fluorescence, propionaldehyde substrate; active means well fitted inhibition curve with a large enough effect, not every such curve was filed as active; inconclusive means small, poorly fitted or top-dose-only effect, or another doubt; inactive means no such curve, though single readings can be large or run the other way;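 further: potency means the concentration at half of the fitted maximal effect; plate controls were no enzyme wells and a reference inhibitor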
Target sequence (P00352 whole entry, looked up): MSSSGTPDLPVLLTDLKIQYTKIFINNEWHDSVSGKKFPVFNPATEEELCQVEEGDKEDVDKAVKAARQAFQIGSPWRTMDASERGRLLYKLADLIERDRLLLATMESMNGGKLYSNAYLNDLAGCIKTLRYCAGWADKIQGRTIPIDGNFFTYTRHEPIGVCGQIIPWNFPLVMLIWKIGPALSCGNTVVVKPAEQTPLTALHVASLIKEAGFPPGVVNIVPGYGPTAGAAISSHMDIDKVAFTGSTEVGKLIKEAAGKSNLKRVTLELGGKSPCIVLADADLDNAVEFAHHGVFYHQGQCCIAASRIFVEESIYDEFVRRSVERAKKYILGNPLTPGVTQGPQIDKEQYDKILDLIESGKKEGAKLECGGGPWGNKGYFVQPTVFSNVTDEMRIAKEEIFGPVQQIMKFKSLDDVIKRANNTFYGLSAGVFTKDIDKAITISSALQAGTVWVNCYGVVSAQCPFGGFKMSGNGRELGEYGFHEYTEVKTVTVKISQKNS
HTT ATP protect – qHTS Multiplex Assay to Identify Dual Action Probes in a Cell Model of Huntington: Cytoprotection (ATP); Potency, µM (top dose mostly 56.4 µM), without a hit: cytoprotection (ATP increase), most hits filed as activators; PC12 HTT-Q103 induced, cytoprotection, ATP luminescence, 40 h; hit rate 0.14% among 230,000; further: potency means the concentration at half of the fitted maximal effect; % of control where 0% means no effect; nearly all actives have a fitted effect of over 45% in size
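Quantitative HTS on tebufenozide-induced (100 nM) PC12 cells expressing HTTQ103 exon 1–GFP; compounds tested as a concentration series; survival measured via cellular ATP.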
CBFb-RUNX1 inh – qHTS Assay for Compounds Blocking the Interaction Between CBF-beta and RUNX1 for the Treatment of Acute Myeloid Leukemia. AlphaScreen CBFb-His/RUNX1-biotin binding, biochemical. AID 1477, 2009. 230,000 tested, under 10 active. Potency, µM (top dose mostly 59.8 µM), without a hit: top-dose activity, negative = inhibition, usual class: inhibitors; further: % of control where 0% means no effect
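CBF-beta (His) and RUNX1 (biotin), 30 nM each; 20 min preassociation; + compound, 15 min; + beads 50 ng each (Ni, streptavidin), 90 min; RT; AlphaScreen read.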
HPGD block – qHTS Assay for Inhibitors of HPGD (15-Hydroxyprostaglandin Dehydrogenase); 15-hydroxyprostaglandin dehydrogenase [NAD(+)] (Homo sapiens), P15428; purified HPGD, NADH fluorescence kinetic, PGE2 substrate; Potency, µM, for inactives: at the highest dose activity change, negative = inhibition, actives largely listed as inhibitors; hit rate 4.3% among 150,000; AID 894, 2007; active means well fitted inhibition curve with a large enough effect, not every such curve was filed as active; inconclusive means small, poorly fitted or top-dose-only effect, or another doubt; inactive means no such curve, though single readings can be large or run the other way; further: potency means the concentration at half of the fitted maximal effect; on the % scale 0 is the no-effect control and ±100 the full control effect
Target sequence (P15428 whole entry, looked up): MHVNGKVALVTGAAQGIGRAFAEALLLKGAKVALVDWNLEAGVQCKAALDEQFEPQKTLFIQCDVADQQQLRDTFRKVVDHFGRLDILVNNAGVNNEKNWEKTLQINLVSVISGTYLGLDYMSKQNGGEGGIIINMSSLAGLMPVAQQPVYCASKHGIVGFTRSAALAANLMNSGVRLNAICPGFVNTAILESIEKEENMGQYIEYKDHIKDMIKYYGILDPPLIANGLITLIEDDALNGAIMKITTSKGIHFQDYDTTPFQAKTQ
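20 nM HPGD preincubated 15 min at room temperature with compound in 50 mM Tris-HCl pH 8, 0.01% Tween 20. Started with 1 mM NAD+ and 30 uM prostaglandin E2; NADH fluorescence (360/450 nm) read 5 times over 30-s intervals, last minus first.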
HttQ103 aggreg – qHTS Multiplex Assay to Identify Dual Action Probes in a Cell Model of Huntington: Aggregate Formation (GFP). PC12 HttQ103-GFP aggregates, Acumen cytometry, 40 h. Potency, µM (doses to about 46.1 µM), inactives show at the highest dose activity change, negative = inhibition, hits mostly inhibitors. hit rate 1.1% among 220,000. AID 1688, 2009; further: potency means the concentration at half of the fitted maximal effect; on the % scale 0 is the no-effect control and ±100 the full control effect; nearly all actives have a fitted effect of over 60% in size
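Huntingtin Q103 exon 1–GFP aggregates in induced PC12 cells (100 nM tebufenozide) were quantified by cytometry from lysates, with compounds dosed in titration.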
PNC inhibitor – High Content Assay for Compounds that inhibit the Assembly of the Perinucleolar Compartment; PC3M PTB-GFP, PNC prevalence imaging, 16 h; stronger effect = lower value; activity change (PNC), negative = inhibition, % at 10 µM; hit rate 3.1% among 140,000;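 active means readout at or below -70, meaning at least 70% loss of cells showing the perinucleolar compartment, a nuclear body marking cancer cells; inconclusive means readout between -30 and a set limit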;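 further: plate controls were DMSO wells for no effect and camptothecin positive control wells for full effect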
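Compounds are pinned in duplicate onto adhered PC3M cells stably expressing GFP-tagged PTB and incubated 16 h at 37 C. Cells are then fixed, nuclei stained with Hoechst, and PNC-positive cells counted.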
* hit, by the source's call; u = inconclusive; x = no result shown; [ ] = dose if it differs, or a comment. Unless noted, the call rests on the fitted dose curve; in most records, active means well fitted curve in the direction sought with a large enough effect; inconclusive means small, poorly fitted or top-dose-only effect, or another doubt; inactive means no such curve, though single readings can be large; an effect the other way counts as inactive or inconclusive.

SMILES	ALDH1A1 inh	HTT ATP protect	CBFb-RUNX1 inh	HPGD block	HttQ103 aggreg	PNC inhibitor
Cc1c(/C(O)=C2/C(=O)C(=O)N(CCN3CCOCC3)C2c2ccccn2)cnn1-c1ccccc1 (centres undefined)	u	-50.1%	-7.7%	x	12.8%	x
COc1ccc(CCN2C(=O)CC(NNc3ccc([N+](=O)[O-])cc3)C2=O)cc1OC (centres undefined)	10µM*	-38.0%	-3.4%	x	-3.0%	x
CCCc1n[nH]c2c1/C(=N/O)CC(c1ccccc1)C2 (centres undefined)	5.1%	-10.5%[10 µM]	8.7%	7.08µM*	-20.8%	u
CCCC(NC(=S)NCC1CCCO1)C12CC3CC(CC(C3)C1)C2 (centres undefined)	u	-29.6%	0.2%	x	u	x
C=CCn1c(SCC(N)=O)nc2nc3c(cc2c1=O)COC(C)(C)C3	x	12.6%[10 µM]	11.4%	x	-0.4%[9.22 µM]	x
O=[N+]([O-])C(=C1Nc2ccccc2N1)C(Cl)=C(Cl)Cl	6.31µM*	-0.7%[10 µM]	2.6%	x	2.5%[9.22 µM]	x
Cc1ccc(NC(=O)c2cc(C(=O)c3cc(Cl)ccc3O)cn(-c3ccc(C)cc3)c2=O)cc1	18.6%	27.8%[10 µM]	-15.8%	-13.7%	u	16.9
CCn1c(O)c(C2=c3ccccc3=NC2=O)c2cc(Br)ccc21	7.5%	-11.5%	3.9%	x	10.0%	x
CCNC(=S)N1CCN(CCN=CC2=C(O)CC(c3ccco3)CC2=O)CC1 (centres undefined)	-12.4%	19.3%	-5.5%	-7.0%	5.1%	-3.0
COc1ccc(N2C(=O)CC(NC3CCCCNC3=O)C2=O)cc1 (centres undefined)	20µM*	3.5%[1.9 µM]	7.6%	0.0%	0.3%	u
O=C(N/N=C/c1ccco1)c1cccc(N2CCCC2=O)c1	1.7%	-12.2%[1.9 µM]	-6.5%	-9.4%	12.2%	19.8
CC1CN(C2CCN(S(=O)(=O)c3ccc4ccccc4c3)CC2)CC(C)O1 (centres undefined)	14.1µM*	-49.8%	-3.4%	x	6.9%	10.9
CC(C)NS(=O)(=O)c1ccc(CCC(=O)N2CCc3ccccc3C2)cc1	1.8%	-2.2%	1.5%	x	6.4%	x
CCC(Sc1nnnn1-c1ccccc1)C(=O)Nc1nc2ccccc2s1 (centres undefined)	u	1.1%[10 µM]	-1.3%	-15.3%	u	-100.0*
Cc1nc(-c2coc3c(O)c(O)ccc3c2=O)cs1	-12.5%	-175.7%	u	-21.7%	x	x
COCCNc1ccnc(-c2c(C)noc2C)n1	12.2%	-4.4%	x	-4.7%	x	x
CCCCCCCCCc1nc(N)n[nH]1	0.2%	-8.4%	3.1%	2.2%	-6.7%	44.0
O=C(Nc1cccc(S(=O)(=O)N2CCCCCC2)c1)c1cc(=O)c2ccccc2o1	11.2µM*	-38.9%	2.1%	x	20µM*	x
O=C(CCl)N(CCCNC(=O)C(F)(F)F)c1ccc([N+](=O)[O-])cc1	x	33.7%[10 µM]	1.5%	x	-16.2%[9.22 µM]	x
C#CCNc1c2c(nc3ncnn13)CC(C)CC2 (centres undefined)	x	-4.6%[10 µM]	12.5%	x	38.4%[9.22 µM]	x
COc1cccc(-c2nc(NC3CCNCC3)c3ccccc3n2)c1	31.6µM*	-31.4%	x	x	x	x
O=C(/C=C/c1ccncc1)c1ccc2c(c1)OCCO2	0.891µM*	-0.8%[10 µM]	5.5%	x	-13.1%[9.22 µM]	x
S=C(c1ccc(-c2cccc(Cl)c2)o1)N1CCCCC1	14.1µM*	-84.1%	-28.5%	x	-25.9%	x
Cc1ccc(NS(=O)(=O)c2ccc(Cl)s2)cc1S(=O)(=O)N(C)C	3.16µM*	x	-7.1%	1.8%	7.6%	-6.5
CCOC(=O)c1c(C)n(OCc2ccccc2)c2ccc3c(no[n+]3[O-])c12	4.2%	15.3%[1.9 µM]	2.0%	-16.8%	-29.7%	-80.0*
SMILES	ALDH1A1 inh	HTT ATP protect	CBFb-RUNX1 inh	HPGD block	HttQ103 aggreg	PNC inhibitor
COc1cc(OC)cc(C(=O)NC2CCN(Cc3nnnn3Cc3ccc(F)cc3)CC2)c1	-11.7%	u	5.4%	x	u	x
S=c1[nH]nc(-c2ccc(Cl)cc2)n1-c1ccc2c(c1)OCCO2	u	x	-1.3%	14.1µM*	11.2%	-15.2
O=C1CC(c2ccccc2)c2ccccc21 (centres undefined)	-8.7%	3.6%[10 µM]	-10.7%	x	5.6%	x
CCc1nc(SCC(=O)c2cc(C)ccc2C)n[nH]1	u	-0.5%[10 µM]	7.9%	39.8µM*	-0.6%	u
Cc1cc(C)c(C(=O)Nc2ccc(Br)c(C(F)(F)F)c2)c(C)c1	-15.7%	x	25.4%	-8.3%	20µM*	u
CC1(C)Cc2c(sc3ncnc(NNC(=S)NCc4ccccc4)c23)CO1	1.41µM*	-22.2%[10 µM]	-13.9%	-11.2%	-28.5%	-6.4
CC1=CC(=O)C2=C(C)CC[C@H]3[C@H](C)C(=O)O[C@@H]3C12 (some centres undefined)	x	x	9.3%	x	x	x
CC1CCN(C(=O)c2ccc3c(c2)OCCO3)CC1	-4.2%	-24.3%[0.074 µM]	3.3%	0.398µM*	-11.0%	u
CS(=O)(=O)N(CC(=O)Nc1ccc(S(=O)(=O)N2CCCC2)cc1)c1ccccc1	-5.2%	-1.4%[10 µM]	7.1%	x	13.4%[9.22 µM]	x
CCN=c1scc(-c2ccc3c(c2)NC(=O)CO3)n1N=C1CCCC1	u	-42.7%	-21.5%	15.8µM*	11.2µM*	-10.2
CCCCN1C(=O)C(=Nc2cccc3cnccc23)c2ccccc21	0.631µM*	-5.7%[10 µM]	0.5%	x	-11.3%	x
CCOC(=O)c1sc(NC(=O)CSc2nc3c(cc2C#N)CCCCC3)c(C#N)c1C	-2.7%	-24.6%	2.5%	u	5.62µM*	15.3

Compound activity as filed in PubChem.
